# Values joined by “and” are separate entries in the source; they are usually repeats but may differ in a detail not shown here. Equal entries are not always repeated. A structure can be active in one record and inactive in another. Active and inactive are the calls of the source. How the source made its calls: active means hit-call score of the fitted dose curve at least 0.9, where 1 is the maximum; inactive means score below 0.9.
# How the values were obtained:
# [1] = target: Bile acid receptor (Homo sapiens) (UniProt Q96RI1); assay: ATG_IR1_CIS: Attagene CIS-FACTORIAL HepG2 Assay for human Nuclear Receptor Subfamily 1 Group H Member 4 (NR1H4), IR1 submotif (AID 2282946); conditions: IR1 reporter transcription, actives raise or lower the signal
# Method in brief: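 Transient MRTU transfection, HepG2; 24 h dosing; RNA → RT-PCR → 6-FAM primer extension → HpaI digest → capillary electrophoresis fluorescence. Gain/loss of signal fitted relative to DMSO.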
# [2] = ATG_GRE_CIS: Attagene CIS-FACTORIAL HepG2 Assay for human Glucocorticoid Response Elements (GRE) (AID 2282947); conditions: HepG2 GRE cis-reporter, Attagene multiplex mRNA; actives raise or lower the signal
# Method in brief: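 Following 24 h chemical exposure of transiently transfected HepG2 cells, total RNA was reverse-transcribed and reporter cDNA amplified, fluorescently labelled and sized by capillary electrophoresis. Signal gain or loss was fitted relative to DMSO vehicle.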
# [3] = ATG_ISRE_CIS: Attagene CIS-FACTORIAL HepG2 Assay for human Interferon Regulatory Factor 1 (IRF1) binding to an Interferon-Stimulated Response Element (ISRE) (AID 2282948); conditions: HepG2 ISRE cis-reporter (Attagene), mRNA transcription readout; actives raise or lower the signal
# Method in brief: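 Cell-based cis-reporter assay; HepG2; 24 h exposure; reporter mRNA by RT-PCR plus capillary electrophoresis fluorescence; activity in either direction scored relative to DMSO.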
# [4] = ATG_M_32_CIS: Attagene CIS-FACTORIAL HepG2 Assay for M32 Transcription Factor (Internal Marker) (AID 2282949); conditions: HepG2 Attagene cis-factorial M32 reporter, mRNA; actives raise or lower the signal;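 further: background control marker of the multiplexed CIS panel rather than a real target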
# Method in brief: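 HepG2 cells transiently transfected with multiplexed cis-regulated reporter units, dosed 24 h. Reporter mRNA quantified by RT-PCR, 6-FAM labelling, HpaI digestion and capillary electrophoresis; bidirectional fit vs DMSO.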
# [5] = target: Hypoxia-inducible factor 1-alpha (Homo sapiens) (UniProt Q16665); assay: ATG_HIF1a_CIS: Attagene CIS-FACTORIAL HepG2 Assay for human Hypoxia Inducible Factor 1 (HIF1A) (AID 2282951); conditions: HepG2 Attagene cis-factorial HIF1a reporter transcription; actives raise or lower the signal
# Method in brief: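 In this multiplexed cell assay, HepG2 cells bearing transfected cis reporters are dosed for 24 h and reporter mRNA is read by RT-PCR plus capillary electrophoresis; signal increases and decreases are both scored against DMSO.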
# [6] = target: Hepatocyte nuclear factor 6 (Homo sapiens) (UniProt Q9UBC0); assay: ATG_HNF6_CIS: Attagene CIS-FACTORIAL HepG2 Assay for human Hepatocyte Nuclear Factor 6 (HNF6) (AID 2282952); conditions: HepG2 Attagene cis-factorial HNF6 reporter transcription; actives raise or lower the signal
# Method in brief: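 HepG2 cells transiently transfected with cis-element-driven multiplexed reporter units measuring endogenous transcription factor activity. After 24 h exposure, reporter mRNA quantified by RT-PCR, FAM-labelled fragments and capillary electrophoresis; bidirectional fitting versus DMSO.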
# [7] = target: Heat shock factor protein 1 (Homo sapiens) (UniProt Q00613); assay: ATG_HSE_CIS: Attagene CIS-FACTORIAL HepG2 Assay for human Heat Shock Transcription Factor 1 (HSE) (AID 2282953); conditions: HepG2 HSE cis-reporter, Attagene RNA transcription; actives raise or lower the signal
# Method in brief: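 HepG2 cells transfected with cis-promoter reporter units sensing endogenous transcription factor activity; reporter mRNA quantified 24 h post-dose by RT-PCR and capillary electrophoresis of 6-FAM-labelled products. Bidirectional fitting against DMSO.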
# [8] = ATG_MRE_CIS: Attagene CIS-FACTORIAL HepG2 Assay for human Metal Responsive Element (MRE) (AID 2282954); conditions: HepG2 MRE cis-reporter transcription, Attagene multiplex; actives raise or lower the signal
# Method in brief: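 Step one: transfect HepG2 with cis-regulated reporter units. Step two: dose 24 h. Step three: isolate RNA, RT-PCR, 6-FAM label, HpaI digest, capillary electrophoresis. Fit bidirectionally to DMSO.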
# [9] = ATG_PBREM_CIS: Attagene CIS-FACTORIAL HepG2 Assay for human Phenobarbital-responsive Enhancer Module (PBREM) (AID 2282955); conditions: HepG2 PBREM cis-reporter, Attagene multiplexed transcription; actives raise or lower the signal
# Method in brief: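 After a 24 h incubation with test chemical, transfected HepG2 cells yield total RNA; reporter-specific RT-PCR products are fluorescently labelled, HpaI-digested and resolved by capillary electrophoresis against ROX size standards.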
# [10] = target: Paired box protein Pax-6 (Homo sapiens) (UniProt P26367); assay: ATG_Pax6_CIS: Attagene CIS-FACTORIAL HepG2 Assay for human Paired Box 6 (PAX6) (AID 2282956); conditions: HepG2 CIS-FACTORIAL PAX6 reporter transcription, RNA readout; actives raise or lower the signal
# Method in brief: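 Multiplexed cis-reporter HepG2 system; 24 h treatment; reporter mRNA read by RT-PCR/CE fluorescence; bidirectional fit vs DMSO.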
# [11] = ATG_RORE_CIS: Attagene CIS-FACTORIAL HepG2 Assay for human RAR-related Orphan Receptor Element (RORE) (AID 2282959); conditions: HepG2 Attagene cis-factorial RORE reporter, mRNA; actives raise or lower the signal
# Method in brief: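 Fluorescence intensity of reporter-specific cDNA fragments, separated by capillary electrophoresis, gives the signal. Source: HepG2 liver cells transiently transfected with cis-element reporters and exposed 24 h; DMSO-normalized bidirectional fit.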
# [12] = ATG_Sox_CIS: Attagene CIS-FACTORIAL HepG2 Assay for human SRY-box transcription factor (SOX) (AID 2282960); conditions: HepG2 Attagene cis-factorial SOX reporter, mRNA; actives raise or lower the signal
# Method in brief: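 After 24 h of chemical treatment, transfected HepG2 reporter cells are lysed for total RNA. Transcript levels come from RT-PCR with labelled primer extension and capillary electrophoresis, analysed bidirectionally versus DMSO.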
# [13] = target: Transcription factor Sp1 (Homo sapiens) (UniProt P08047); assay: ATG_Sp1_CIS: Attagene CIS-FACTORIAL HepG2 Assay for human Specificity Protein 1 (Sp1) (AID 2282961); conditions: HepG2 Sp1 cis-reporter transcription, actives raise or lower the signal
# Method in brief: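 Sp1-driven reporter mRNA, read as capillary electrophoresis fluorescence after RT-PCR, in transiently transfected HepG2 cells dosed for 24 h; signal change in either direction relative to DMSO.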
# [14] = ATG_SREBP_CIS: Attagene CIS-FACTORIAL HepG2 Assay for human Sterol Regulatory Element Binding (SREBP) (AID 2282962); conditions: HepG2 Attagene cis-factorial SREBP reporter, mRNA; actives raise or lower the signal
# Method in brief: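 mRNA induction of transfected cis-promoter reporters in HepG2 cells, 24 h post-dose. Detection: RT-PCR with 6-FAM-labelled products, HpaI digest, capillary electrophoresis. DMSO served as negative control and baseline.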
# [15] = ATG_TA_CIS: Attagene CIS-FACTORIAL HepG2 Assay for human TA Basal Promoter (AID 2282964); conditions: HepG2 Attagene CIS-factorial TA basal promoter reporter; actives raise or lower the signal
# Method in brief: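 HepG2 cells transiently transfected with multiple reporter units under cis promoter elements, reporting endogenous transcription factor activity; this endpoint tracks the TA basal promoter as background control. Reporter mRNA after 24 h dosing measured by RT-PCR/capillary electrophoresis; bidirectional fits versus DMSO.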
# [16] = ATG_TCF_b_cat_CIS: Attagene CIS-FACTORIAL HepG2 Assay for human T-Cell-Factor with beta-catenin (TCF/b-cat) (AID 2282965); conditions: HepG2 TCF/beta-catenin cis-reporter transcription, actives raise or lower the signal
# Method in brief: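 Using capillary electrophoresis as the read-out, labelled reporter cDNA fragments from transiently transfected HepG2 were sized and quantified. Exposure lasted 24 hours; activity in either direction was referenced to DMSO.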
# [17] = ATG_M_06_CIS: Attagene CIS-FACTORIAL HepG2 Assay for M06 Transcription Factor (Internal Marker) (AID 2282950); conditions: HepG2 Attagene CIS-FACTORIAL M06 internal marker reporter; actives raise or lower the signal
# Method in brief: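 Internal background marker within multiplexed cis-reporter HepG2 system. Cells transiently transfected, dosed 24 h; reporter mRNA measured by RT-PCR, HpaI digestion and capillary electrophoresis. Bidirectional fit relative to DMSO.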
# [18] = ATG_PXRE_CIS: Attagene CIS-FACTORIAL HepG2 Assay for human Pregnane X Receptor Element (PXRE) (AID 2282957); conditions: HepG2 Attagene CIS-FACTORIAL PXRE reporter, mRNA; actives raise or lower the signal
# Method in brief: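 HepG2 cells transiently transfected with cis-element-driven multiplexed reporter units; after 24 h chemical exposure, reporter mRNA measured by RT-PCR, 6-FAM labelling, HpaI digestion and capillary electrophoresis. Bidirectional fitting relative to DMSO.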
# [19] = ATG_PPRE_CIS: Attagene CIS-FACTORIAL HepG2 Assay for human Peroxisome Proliferator-activated Response Element (PPRE) (AID 2282958); conditions: HepG2 PPRE cis-element reporter, Attagene transcription factor profiling; actives raise or lower the signal
# Method in brief: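 Multiplexed reporter transcription units under cis-regulatory promoters were transfected into HepG2 cells to capture endogenous factor activity. A 24 h incubation preceded RNA isolation and fluorescent RT-PCR fragment analysis.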
# [20] = target: Signal transducer and activator of transcription 3 (Homo sapiens) (UniProt P40763); assay: ATG_STAT3_CIS: Attagene CIS-FACTORIAL HepG2 Assay for human Signal Transducer and Activator of Transcription 3 (STAT3) (AID 2282963); conditions: HepG2, Attagene cis-factorial STAT3 reporter transcription; actives raise or lower the signal
# Method in brief: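 Transcript-level reporter assay. HepG2 transient MRTU transfection, 24 h exposure, fluorescence detection after RT-PCR and CE; DMSO baseline.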
# Paired box protein Pax-6 (Homo sapiens), sequence (P26367 whole entry, looked up): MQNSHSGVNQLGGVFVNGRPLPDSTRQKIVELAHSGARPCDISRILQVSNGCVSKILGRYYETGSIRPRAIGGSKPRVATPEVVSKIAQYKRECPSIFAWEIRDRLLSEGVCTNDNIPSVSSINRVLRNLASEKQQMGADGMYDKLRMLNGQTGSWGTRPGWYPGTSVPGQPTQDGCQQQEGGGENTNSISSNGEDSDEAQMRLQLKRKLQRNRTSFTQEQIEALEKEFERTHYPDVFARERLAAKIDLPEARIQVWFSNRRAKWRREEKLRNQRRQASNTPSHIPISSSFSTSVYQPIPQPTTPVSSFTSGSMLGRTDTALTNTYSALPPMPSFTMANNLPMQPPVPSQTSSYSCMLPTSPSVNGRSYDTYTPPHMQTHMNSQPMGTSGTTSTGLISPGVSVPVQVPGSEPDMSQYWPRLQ
# Bile acid receptor (Homo sapiens), sequence (Q96RI1 whole entry, looked up): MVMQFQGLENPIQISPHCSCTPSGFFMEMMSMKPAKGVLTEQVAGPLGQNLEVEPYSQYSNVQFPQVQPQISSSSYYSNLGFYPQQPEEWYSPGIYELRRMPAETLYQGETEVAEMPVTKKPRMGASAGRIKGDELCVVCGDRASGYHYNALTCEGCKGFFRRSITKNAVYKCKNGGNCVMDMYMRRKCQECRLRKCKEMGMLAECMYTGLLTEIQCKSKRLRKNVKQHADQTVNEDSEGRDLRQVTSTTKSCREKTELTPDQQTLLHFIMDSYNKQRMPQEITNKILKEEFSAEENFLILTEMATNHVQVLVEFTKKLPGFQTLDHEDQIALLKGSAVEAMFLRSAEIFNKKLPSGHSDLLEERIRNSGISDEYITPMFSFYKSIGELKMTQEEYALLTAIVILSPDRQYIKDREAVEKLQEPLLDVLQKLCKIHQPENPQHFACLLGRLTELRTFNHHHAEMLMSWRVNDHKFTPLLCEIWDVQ
# Heat shock factor protein 1 (Homo sapiens), sequence (Q00613 whole entry, looked up): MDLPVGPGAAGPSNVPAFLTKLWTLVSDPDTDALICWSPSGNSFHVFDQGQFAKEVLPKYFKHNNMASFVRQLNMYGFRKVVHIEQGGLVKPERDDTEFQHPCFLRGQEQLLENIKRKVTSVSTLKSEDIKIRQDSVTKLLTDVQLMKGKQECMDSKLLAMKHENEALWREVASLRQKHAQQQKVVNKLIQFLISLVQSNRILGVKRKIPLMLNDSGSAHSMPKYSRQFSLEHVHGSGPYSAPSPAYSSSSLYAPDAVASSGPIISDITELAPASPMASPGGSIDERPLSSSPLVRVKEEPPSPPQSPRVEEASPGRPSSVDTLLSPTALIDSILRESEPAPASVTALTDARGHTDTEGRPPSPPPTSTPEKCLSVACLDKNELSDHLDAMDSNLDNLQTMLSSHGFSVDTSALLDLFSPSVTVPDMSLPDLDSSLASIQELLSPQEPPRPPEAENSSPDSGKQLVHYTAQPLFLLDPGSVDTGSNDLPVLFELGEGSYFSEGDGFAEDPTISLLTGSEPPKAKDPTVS
# Hepatocyte nuclear factor 6 (Homo sapiens), sequence (Q9UBC0 whole entry, looked up, the tested form may be a part): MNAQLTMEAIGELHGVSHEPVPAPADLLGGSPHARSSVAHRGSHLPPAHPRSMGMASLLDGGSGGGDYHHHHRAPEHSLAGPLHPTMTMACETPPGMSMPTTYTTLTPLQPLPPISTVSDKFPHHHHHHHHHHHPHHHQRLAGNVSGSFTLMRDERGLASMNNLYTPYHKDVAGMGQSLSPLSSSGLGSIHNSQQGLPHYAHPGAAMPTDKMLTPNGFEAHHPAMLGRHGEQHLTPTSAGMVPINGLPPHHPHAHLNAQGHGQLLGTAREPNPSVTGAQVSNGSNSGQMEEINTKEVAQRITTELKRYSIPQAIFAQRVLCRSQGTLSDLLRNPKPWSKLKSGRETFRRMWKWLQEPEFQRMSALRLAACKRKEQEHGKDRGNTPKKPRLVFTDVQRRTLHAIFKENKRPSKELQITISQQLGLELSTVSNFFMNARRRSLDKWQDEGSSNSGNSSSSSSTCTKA
# Hypoxia-inducible factor 1-alpha (Homo sapiens), sequence (Q16665 whole entry, looked up): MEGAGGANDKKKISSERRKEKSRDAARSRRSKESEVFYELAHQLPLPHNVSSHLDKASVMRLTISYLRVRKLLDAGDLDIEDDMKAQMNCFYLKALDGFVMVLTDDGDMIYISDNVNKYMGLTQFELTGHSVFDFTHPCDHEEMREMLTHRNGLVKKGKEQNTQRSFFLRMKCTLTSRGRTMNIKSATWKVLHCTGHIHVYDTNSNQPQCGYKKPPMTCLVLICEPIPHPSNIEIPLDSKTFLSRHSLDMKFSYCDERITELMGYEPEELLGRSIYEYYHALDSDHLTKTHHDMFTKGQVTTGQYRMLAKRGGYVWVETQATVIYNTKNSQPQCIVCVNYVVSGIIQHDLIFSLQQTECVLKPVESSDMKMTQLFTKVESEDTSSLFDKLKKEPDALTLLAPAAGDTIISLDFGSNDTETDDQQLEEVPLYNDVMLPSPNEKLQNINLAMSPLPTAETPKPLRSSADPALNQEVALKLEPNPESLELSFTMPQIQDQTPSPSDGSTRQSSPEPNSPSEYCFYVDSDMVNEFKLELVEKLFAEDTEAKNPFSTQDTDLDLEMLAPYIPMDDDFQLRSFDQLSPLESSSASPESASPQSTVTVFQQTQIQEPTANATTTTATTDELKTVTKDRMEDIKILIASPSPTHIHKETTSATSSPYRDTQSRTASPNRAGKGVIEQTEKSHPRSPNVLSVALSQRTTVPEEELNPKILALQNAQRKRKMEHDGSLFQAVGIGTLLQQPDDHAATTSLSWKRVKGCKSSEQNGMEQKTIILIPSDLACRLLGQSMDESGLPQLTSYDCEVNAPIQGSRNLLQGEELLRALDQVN
# Transcription factor Sp1 (Homo sapiens), sequence (P08047 whole entry, looked up): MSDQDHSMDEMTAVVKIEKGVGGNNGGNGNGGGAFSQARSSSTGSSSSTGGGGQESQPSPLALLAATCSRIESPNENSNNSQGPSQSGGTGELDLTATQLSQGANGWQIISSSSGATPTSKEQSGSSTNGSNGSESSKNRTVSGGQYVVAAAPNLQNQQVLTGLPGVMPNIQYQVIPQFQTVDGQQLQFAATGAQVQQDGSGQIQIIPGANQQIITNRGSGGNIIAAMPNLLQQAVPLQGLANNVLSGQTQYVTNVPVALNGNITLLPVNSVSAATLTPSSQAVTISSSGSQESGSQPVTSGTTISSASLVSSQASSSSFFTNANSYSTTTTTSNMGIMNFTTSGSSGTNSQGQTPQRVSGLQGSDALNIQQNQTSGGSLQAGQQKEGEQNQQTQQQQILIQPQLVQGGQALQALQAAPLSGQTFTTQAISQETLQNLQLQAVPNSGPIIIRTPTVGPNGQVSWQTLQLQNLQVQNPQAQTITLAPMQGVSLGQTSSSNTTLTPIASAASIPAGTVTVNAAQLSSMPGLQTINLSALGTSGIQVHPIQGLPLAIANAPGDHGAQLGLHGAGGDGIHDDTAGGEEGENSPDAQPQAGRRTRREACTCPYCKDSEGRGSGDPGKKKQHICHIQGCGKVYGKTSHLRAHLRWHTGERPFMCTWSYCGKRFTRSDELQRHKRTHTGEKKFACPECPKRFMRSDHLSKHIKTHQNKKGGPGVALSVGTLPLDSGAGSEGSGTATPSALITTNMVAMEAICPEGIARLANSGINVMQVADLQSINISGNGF
# Signal transducer and activator of transcription 3 (Homo sapiens), sequence (P40763 whole entry, looked up): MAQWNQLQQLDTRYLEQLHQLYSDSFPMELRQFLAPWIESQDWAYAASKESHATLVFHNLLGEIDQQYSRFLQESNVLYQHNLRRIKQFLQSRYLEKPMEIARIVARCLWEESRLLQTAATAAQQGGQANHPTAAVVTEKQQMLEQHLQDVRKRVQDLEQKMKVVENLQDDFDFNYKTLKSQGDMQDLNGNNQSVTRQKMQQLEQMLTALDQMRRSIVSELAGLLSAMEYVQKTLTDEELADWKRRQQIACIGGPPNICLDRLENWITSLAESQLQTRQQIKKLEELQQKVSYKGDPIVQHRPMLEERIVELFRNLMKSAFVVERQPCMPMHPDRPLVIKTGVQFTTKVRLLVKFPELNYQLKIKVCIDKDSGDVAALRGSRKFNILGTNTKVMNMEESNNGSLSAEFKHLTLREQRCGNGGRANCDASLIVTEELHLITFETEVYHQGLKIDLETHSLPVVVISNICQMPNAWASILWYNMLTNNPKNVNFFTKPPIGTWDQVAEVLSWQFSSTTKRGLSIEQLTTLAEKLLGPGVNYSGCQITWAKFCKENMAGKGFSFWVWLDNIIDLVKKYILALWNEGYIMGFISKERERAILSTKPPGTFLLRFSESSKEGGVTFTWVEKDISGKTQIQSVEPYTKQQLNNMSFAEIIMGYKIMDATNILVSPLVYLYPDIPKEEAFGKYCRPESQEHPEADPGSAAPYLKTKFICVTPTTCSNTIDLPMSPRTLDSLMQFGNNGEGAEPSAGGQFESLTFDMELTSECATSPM
smiles,measurement,setting,value
Nc1ccc(Cl)cc1N,outcome,[1],inactive
same,outcome,[2],inactive
same,outcome,[3],inactive
same,outcome,[4],inactive
same,AC50,[5],27.6 µM (active)
same,outcome,[6],inactive
same,outcome,[7],inactive
same,AC50,[8],22.9 µM (active)
same,outcome,[9],inactive
same,AC50,[10],27.4 µM (active)
same,AC50,[11],27.7 µM (active)
same,AC50,[12],26.8 µM (active)
same,outcome,[13],inactive
same,outcome,[14],inactive
same,AC50,[15],9.74 µM (active)
same,outcome,[16],inactive
CN(C)C(=O)Nc1ccc(Cl)cc1,outcome,[1],inactive
same,outcome,[2],inactive
same,outcome,[3],inactive
same,outcome,[4],inactive
same,outcome,[17],inactive
same,outcome,[5],inactive
same,outcome,[6],inactive
same,outcome,[7],inactive
same,outcome,[8],inactive
same,outcome,[9],inactive
same,outcome,[10],inactive
same,outcome,[18],inactive
same,outcome,[19],inactive
same,outcome,[11],inactive
same,outcome,[12],inactive
same,outcome,[13],inactive
same,outcome,[14],inactive
same,outcome,[20],inactive
same,outcome,[15],inactive
same,outcome,[16],inactive
Clc1ccc(C(c2ccc(Cl)cc2)C(Cl)Cl)cc1,AC50,[1],21.2 µM (active)
same,outcome,[2],inactive
same,AC50,[3],49.4 µM (active)
same,outcome,[4],inactive
same,outcome,[17],inactive
same,outcome,[5],inactive
same,outcome,[6],inactive
same,AC50,[7],51.7 µM (active)
same,AC50,[8],50.6 µM (active)
same,AC50,[9],56.8 µM (active)
same,AC50,[10],62.7 µM (active)
same,AC50,[18],8.73 µM (active)
same,outcome,[19],inactive
same,outcome,[11],inactive
same,outcome,[12],inactive
same,AC50,[13],59.8 µM (active)
same,AC50,[14],56.4 µM (active)
same,outcome,[20],inactive
same,outcome,[15],inactive
same,outcome,[16],inactive
N#CC(Br)Br,outcome,[1],inactive
same,outcome,[2],inactive
same,outcome,[3],inactive
same,outcome,[4],inactive
same,outcome,[5],inactive
same,outcome,[6],inactive
same,outcome,[7],inactive
same,outcome,[8],inactive
same,outcome,[9],inactive
same,outcome,[10],inactive
same,outcome,[19],inactive
same,outcome,[11],inactive
same,outcome,[12],inactive
same,outcome,[13],inactive
same,outcome,[14],inactive
same,outcome,[15],inactive
same,outcome,[16],inactive
C[C@]12C=CC3=C4CCC(=O)C=C4CC[C@H]3[C@@H]1CC[C@@H]2O,AC50,[1],760 nM (active) and 26.7 µM (active) and 26.8 µM (active)
same,outcome,[1],inactive
same,AC50,[3],59.8 µM (active) [middle of 4 runs]
same,outcome,[3],inactive
same,outcome,[4],inactive
same,outcome,[17],inactive
same,outcome,[5],inactive
same,outcome,[6],inactive
same,outcome,[7],inactive
same,AC50,[8],100 µM (active) and 44.5 µM (active) and 52.5 µM (active)
same,outcome,[8],inactive
same,outcome,[9],inactive
same,AC50,[10],34.2 µM (active)
same,outcome,[10],inactive
same,AC50,[19],26.8 µM (active)
same,outcome,[19],inactive
same,AC50,[11],20.1 µM (active)
same,outcome,[11],inactive
same,outcome,[12],inactive
same,AC50,[13],8.08 µM (active)
same,outcome,[13],inactive
same,AC50,[14],4.15 µM (active)
same,outcome,[14],inactive
same,outcome,[15],inactive
same,AC50,[16],47.7 µM (active) and 33.4 µM (active) and 19.4 µM (active)
same,outcome,[16],inactive
OCCCl,outcome,[1],inactive
same,outcome,[2],inactive
same,outcome,[3],inactive
same,outcome,[4],inactive
same,outcome,[17],inactive
same,outcome,[5],inactive
same,outcome,[6],inactive
same,outcome,[7],inactive
same,outcome,[8],inactive
same,outcome,[9],inactive
same,outcome,[10],inactive
same,outcome,[19],inactive
same,outcome,[11],inactive
same,outcome,[12],inactive
same,outcome,[13],inactive
same,outcome,[14],inactive
same,outcome,[20],inactive
same,outcome,[15],inactive
same,outcome,[16],inactive
O=C(O)C1C2CCC(O2)C1C(=O)O (stereo not drawn),outcome,[2],inactive
same,AC50,[3],61.9 µM (active)
same,AC50,[4],159 µM (active)
same,outcome,[17],inactive
same,outcome,[6],inactive
same,outcome,[7],inactive
same,AC50,[8],149 µM (active)
same,AC50,[9],160 µM (active)
same,AC50,[10],123 µM (active)
same,AC50,[11],100 µM (active)
same,outcome,[12],inactive
same,AC50,[13],100 µM (active)
same,outcome,[14],inactive
same,outcome,[15],inactive
same,outcome,[16],inactive

# — PubChem BioAssay (EPA / NIEHS)
